# Hits are enriched below; roughly 2.3% of the tested compounds scored in any of these assays.
# Giardia killer: kills Giardia lamblia | activity change, % at 7.66 µM, hits read low | Giardia lamblia trophozoite viability | 0.15% of 340,000 active; in the data active = activity change below about -80%; inconclusive = between about -30% and that limit;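 note: parasites exposed to compound for two days anaerobically before the ATP read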
#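 Viability, read as ATP luminescence: trophozoites at 100 cells/well, compound added, 48 hrs anaerobic at 37 deg C, then 15-30 min room-temperature development before reading.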
# ELG1 repair inh: blocks ELG1-dependent DNA repair in HEK293T cells; 2.3% of 330,000 active; Potency, µM (highest dose often 46.1 µM), most hits filed as inhibitors; HEK293T ELG1-luciferase reporter, luminescence, 16 h; DNA damage induced by 5-fluorouridine; AID 504467; note: nearly all actives have a fitted effect of over 55% in size
#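 HEK293T cells expressing luciferase-tagged ELG1 (2,000/well) received 5-Fluorouridine plus compound or DMSO for 16 hr at 37 °C. Luciferase was read by ONE-Glo luminescence after 30 min at room temperature.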
# FUS yeast rescue: rescues growth of FUS-expressing yeast | S. cerevisiae FUS-expressing, growth rescue, OD600, 24 h | Potency, µM (series often up to 76.6 µM), usual class: activators | 0.24% of 390,000 active | AID 1347120; note: nearly all actives have a fitted effect of over 55% in size
#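 Restored growth of FUS-toxic S. cerevisiae, read as 600 nm absorbance after 24 h at 30C in galactose medium (starting OD 0.005). Controls CP55940 and DMSO.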
# TRPV1 ag: activates the human vanilloid receptor TRPV1. Q8NER1. TRPV1-expressing cells, Fluo-8 calcium influx, agonist mode. activation, % at 8.33 µM. 0.19% of 320,000 active. AID 540275; in the data active = activation above about 80%; inconclusive = between about 30% and that limit
# Target sequence (Q8NER1 whole entry, looked up): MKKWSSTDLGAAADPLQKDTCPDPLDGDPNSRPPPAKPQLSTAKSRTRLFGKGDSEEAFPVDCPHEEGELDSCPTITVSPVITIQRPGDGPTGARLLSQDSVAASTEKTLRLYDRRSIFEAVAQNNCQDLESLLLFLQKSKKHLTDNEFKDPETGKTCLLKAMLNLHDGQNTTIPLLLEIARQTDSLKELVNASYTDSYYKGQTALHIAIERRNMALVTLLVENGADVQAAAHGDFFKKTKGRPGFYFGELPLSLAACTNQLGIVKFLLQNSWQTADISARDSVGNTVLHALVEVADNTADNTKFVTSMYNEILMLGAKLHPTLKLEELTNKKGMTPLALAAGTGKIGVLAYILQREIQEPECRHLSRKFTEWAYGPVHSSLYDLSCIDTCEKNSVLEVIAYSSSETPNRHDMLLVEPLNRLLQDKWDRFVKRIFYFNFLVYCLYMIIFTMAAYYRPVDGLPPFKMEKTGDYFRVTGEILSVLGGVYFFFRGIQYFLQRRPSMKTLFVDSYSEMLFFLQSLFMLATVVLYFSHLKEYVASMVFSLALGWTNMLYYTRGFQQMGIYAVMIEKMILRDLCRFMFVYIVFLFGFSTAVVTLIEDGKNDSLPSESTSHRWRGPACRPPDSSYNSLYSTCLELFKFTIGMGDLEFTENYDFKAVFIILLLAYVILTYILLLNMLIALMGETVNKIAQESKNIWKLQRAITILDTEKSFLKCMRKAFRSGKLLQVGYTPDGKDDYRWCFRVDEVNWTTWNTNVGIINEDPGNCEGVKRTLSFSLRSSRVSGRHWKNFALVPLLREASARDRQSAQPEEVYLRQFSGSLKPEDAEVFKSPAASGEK
#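 Fluo-8 calcium influx in TRPV1-expressing cells, kinetic read (ex 480/em 520 nm). Compound added and read 3 min for agonist activity, followed by capsaicin at EC20 final and 2 min further read for enhancement.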
# TRPV1 potentiator: potentiators of human vanilloid receptor 1 (TRPV1); Q8NER1; AID 540277; potentiation, % at 8.33 µM; 0.02% of 320,000 active; TRPV1-expressing cells, Fluo-8 calcium influx, capsaicin EC20 potentiation; in the data active = potentiation above about 80%; inconclusive = between about 30% and that limit
#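 Fluo-8 calcium influx in TRPV1-expressing cells, kinetic read (ex 480/em 520 nm). Compound added and read 3 min for agonist activity, followed by capsaicin at EC20 final and 2 min further read for enhancement.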
# A number is an active result; . = inactive; ? = inconclusive; / = no result shown. Unless noted, calls come from the whole dose curve; as a rule, active = well fitted curve in the direction sought with a large enough effect; inconclusive = small, poorly fitted or top-dose-only effect, or another doubt; inactive = no such curve, though single readings can be large; an effect the other way counts as inactive or inconclusive.
SMILES,Giardia killer,ELG1 repair inh,FUS yeast rescue,TRPV1 ag,TRPV1 potentiator
CN(C(=O)Cn1cnc2onc(-c3ccc(F)cc3)c2c1=O)c1ccccc1Cl,/,/,.,/,/
Cc1nn(Cc2ccccc2Cl)c2sc(C(=O)Nc3ccccc3N3CCOCC3)cc12,.,23.1µM,.,.,.
COc1cccc(CNC(=O)c2ccc(NC(=O)N3CCCCc4ccccc43)cc2)c1OC,/,/,.,/,/
CNC(=S)N(C)[C@H]1c2c(ccc3ccccc23)OC[C@H]1CO,.,23µM,.,.,.
C/C(CCN1CCc2nc(-c3ccccc3)c(-c3ccccc3)cc2C1)=N\O[C@@H](C)c1cn([C@H](CO)Cc2ccccc2)nn1,/,20.6µM,/,.,.
O=C(NCCN1CCCCC1)c1cccc2c1C(=O)c1ccc(N3CCCC3)cc1S2(=O)=O,?,?,.,/,/
CCN1CCN(C(=O)c2sc3ncnc(N4CCc5ccccc5C4)c3c2C)CC1,.,?,.,?,.
Fc1ccc(-n2cc(-c3ccccc3)c3c(N4CCOCC4)ncnc32)cc1,.,20.6µM,?,.,.
COc1ccc([N+](=O)[O-])cc1NC(=O)C(C)N(C)Cc1cccc(OC)c1OC (configuration not stated),.,9.2µM,/,?,.
O=C(N/N=C/c1ccc([N+](=O)[O-])s1)c1ccccc1Br,-95.9,.,.,.,.
COc1cc(-c2nnc(-c3ccccc3)o2)cc(OC)c1OC,.,23µM,.,.,.
Cc1cc2nc(-c3ccc(OCc4ccc(F)cc4)cc3)cc(C(F)(F)F)n2n1,/,/,.,/,/
CC1CCC(C(C)C)C(OC(=O)Cn2c(-c3ccc(F)cc3)[n+](C)c3ccccc32)C1 (configuration not stated),.,16µM,.,.,.
O=C(NC1CCCCC1)C(c1cccnc1)N(C(=O)CCl)c1ccc(F)cc1 (configuration not stated),.,21µM,.,.,.
N#CCSc1ncnc2ccccc12,.,23µM,.,.,.
Cc1c(C(=O)N2CCN(c3ccccn3)CC2)sc2ncnc(N3CCN(c4ccccc4)CC3)c12,.,/,.,/,/
CCCCn1nc(C(=O)Nc2nc3c(s2)CCCC3)c2ccccc2c1=O,.,15µM,.,.,.
O=C(Oc1cc2oc(=O)cc(-c3ccccc3)c2cc1Cl)C1CCCCC1,.,16µM,.,.,.
CCOc1ccccc1NC(=O)Cn1ncc2c(=O)oc3ccc(C)cc3c21,/,/,.,/,/
Cc1nc(-n2nc(C)c(Cc3ccc(Cl)cc3)c2C)sc1C(=O)N1CCC(C)CC1,/,/,.,/,/
Cc1cc(=O)oc2cc(OCC(=O)N3CCN(C(=O)C4COc5ccccc5O4)CC3)c(Cl)cc12 (configuration not stated),?,?,.,.,.
COc1cccc2[nH]c3c(N4CCC5(CC4)OCCO5)ncnc3c12,.,.,.,.,.
CC(C)(C)NS(=O)(=O)c1ccc2[nH]c3c(c2c1)CCCCC3,.,?,.,.,.
CC1(C(=O)NS(=O)(=O)c2ccc(Cl)cc2)CCN1C(=O)C/C=C/c1ccccc1 (configuration not stated),/,/,.,/,/
COc1cccc(/C=N/Nc2ncnc3scc(-c4ccccc4)c23)c1O,.,7.31µM,.,.,.
SMILES,Giardia killer,ELG1 repair inh,FUS yeast rescue,TRPV1 ag,TRPV1 potentiator
O=C(Nc1cccc(Cl)c1)c1cc2c(=O)[nH]c3ccccc3c2s1,/,/,.,/,/
Nc1c(-c2ccccc2)c(CSc2nc3ccccc3[nH]2)nn1-c1ccc(Cl)cc1,.,6.5µM,.,.,.
COc1ccc(CCNC(=O)c2ccc(CS(=O)(=O)c3ccc(Cl)cc3)o2)cc1OC,.,?,.,.,.
CSc1ccc(C2c3c(oc4ccc(F)cc4c3=O)C(=O)N2c2ccc(C)cn2)cc1 (configuration not stated),/,/,.,/,/
COc1ccc(N2CC(NC(=O)c3ccco3)CC2=O)cc1OC (configuration not stated),/,/,.,/,/
COc1ccc(-c2noc(COc3ccc(Br)cc3C)n2)cc1OC,/,/,.,/,/
CC(=O)COc1nc2c(c(-c3ccco3)c1C#N)CCc1ccccc1-2,.,8.2µM,.,.,.
CCn1c(SCC(=O)Nc2ccc(C)cc2Br)nnc1-c1nonc1NC(C)=O,/,/,.,/,/
CCN(CC)S(=O)(=O)c1ccc(NC(=O)[C@H](CCSC)N2Cc3ccccc3C2=O)cc1,/,/,.,/,/
Cc1cc(NC(=O)c2ccccc2)n(-c2nc3ccccc3[nH]2)n1,.,.,.,?,.
COCCN(CCOC)c1nc(-c2ccc(C)cc2)nc2ccccc12,.,?,.,.,.
C/C(=N\Nc1cc(-c2ccccc2)nc(-c2ccc(Br)cc2)n1)c1cccc(N)c1,.,/,12.6µM,/,/
Cc1ccc(C(=O)Cc2ccccc2)cc1,.,/,.,/,/
C=CCN(c1ccccc1)S(=O)(=O)c1cccc(C(=O)Nc2nc3ccccc3[nH]2)c1,.,23.1µM,.,.,.
COc1cc(/C=C/C(=O)N(C)CC(=O)Nc2ccccc2SC)cc(OC)c1OC,.,16µM,/,/,/
COc1ccc(Nc2nc(N3CCCC3)c3ccccc3n2)cc1,.,9.2µM,/,.,.
O=C(Nc1ccc(OC(F)(F)F)cc1)C1CCN(S(=O)(=O)c2ccc3[nH]c(=O)ccc3c2)CC1,/,/,.,/,/
CC(=O)C1=C(c2ccc(Cl)c(Cl)c2)N(C(C)=O)n2c(C)nnc2S1,/,/,.,/,/
COc1cccc(CNC(=O)Cc2c(C)c3c(cc(C)c4c(C)c(C)oc43)oc2=O)c1,/,/,.,/,/
Cc1ccc(-c2nc(NC(=O)c3nn(C)cc3[N+](=O)[O-])sc2C)cc1C,?,9.2µM,/,.,.
CCc1nnc(NC(=O)CSc2nccn2-c2cccc(C)c2C)s1,.,9.2µM,.,/,/
O=C(Cc1ccc(Cl)cc1)Nc1ccc(N2CCN(C(=O)c3ccco3)CC2)c(Cl)c1,.,13µM,.,.,.
COCCCn1c(SCC(=O)NCc2ccccc2)nc2c(sc3ccccc32)c1=O,/,/,.,/,/
Cc1cccc(Oc2nc3ccccn3c(=O)c2/C=C(\C#N)c2nc3ccccc3s2)c1C,/,/,.,/,/
COc1ccc(CCNC(=O)COc2ccc(N(C)S(=O)(=O)c3ccc(C)cc3)cc2)cc1OC,.,21µM,.,.,.
SMILES,Giardia killer,ELG1 repair inh,FUS yeast rescue,TRPV1 ag,TRPV1 potentiator
O=C(NCC1CCCO1)c1cnn2c(C(F)F)cc(C3CC3)nc12 (configuration not stated),.,.,.,.,.
COc1cc(OC)c(-c2nnc3n(CCc4ccccc4)c(=O)c4ccccc4n23)cc1OC,/,?,/,.,.
Cc1cccc(CNC(=O)C2CCC(CNS(=O)(=O)c3ccc4c(c3)CCCC(=O)N4)CC2)c1 (configuration not stated),/,/,.,/,/
O=C(CCS(=O)(=O)c1nc(-c2ccc3c(c2)OCO3)cc(C(F)(F)F)n1)Nc1ccc(Br)cc1,/,/,.,/,/
O=C(NCCS(=O)(=O)N1CCN(c2ccccc2F)CC1)C(c1ccccc1)c1ccccc1,/,/,.,/,/
Cc1c(C=O)c2ccccn2c1C(=O)c1ccccc1,.,?,.,.,.

# Screening data: PubChem, National Center for Advancing Translational Sciences (NCATS)
